For 16 compounds, growth results are on record in PubChem BioAssay (NCI).

Test systems include RPMI-8226 leukemia; OVCAR-8 ovarian; OVCAR-5 ovarian; OVCAR-4 ovarian; SK-OV-3 ovarian; OVCAR-3 ovarian; NCI/ADR-RES ovarian; IGROV1 ovarian; HS 578T breast.
What all share (test): NCI-60 one-dose screen, 48 h (100 = growth as untreated, 0 = no growth, -100 = all killed)
Holding throughout (settings): 10 µM

About 83,000 compounds went through this panel and 20% of them were active in at least one assay; those are over-represented in the sample as a whole.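 Single-dose data. Exposure time 48 hours. Values below 10 considered active.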 A number with no mark means an inactive call. Active and inactive are the calls of the source.

As to `CCOc1ccccc1/C=N\N=C(\N)N/N=C/c1ccccc1OCC`, the growth in the assay with RPMI-8226 leukemia is 27.1%; with OVCAR-8 ovarian it was 39.1%; with OVCAR-5 ovarian, 93.4%; with OVCAR-4 ovarian, 71.8%; in the assay on SK-OV-3 ovarian, 10.3%; in the assay on OVCAR-3 ovarian it was 7.41% (active). In the assay on NCI/ADR-RES ovarian, the growth is 3.57% (active).

For the compound `CCN1C(=O)CC(SC2CC(=O)N(CC)C2=O)C1=O` (configuration not stated), the growth with OVCAR-8 ovarian was 109%; with OVCAR-5 ovarian it was 106%; with OVCAR-4 ovarian it was 102%; with SK-OV-3 ovarian it was 103%; in the assay on IGROV1 ovarian, 107%; in the assay with OVCAR-3 ovarian, 107%. The growth in the assay with HS 578T breast was 101%; in the assay on NCI/ADR-RES ovarian, 98.7%.

In the case of `NC(N)=N/N=C(\N=Nc1ccccc1)c1ccc(Cl)cc1`, the growth with OVCAR-8 ovarian was 26.2%; in the assay on OVCAR-5 ovarian, 24.9%; in the assay on OVCAR-4 ovarian, 51.8%; with SK-OV-3 ovarian, 55.5%; with IGROV1 ovarian it was 46.3%; in the assay on OVCAR-3 ovarian, 12.6%. Besides, the figures for the growth in the assay on HS 578T breast and in the assay on NCI/ADR-RES ovarian were 65.2% and 8.53% (active), respectively.

On to `O=C(CSc1nccc(Nc2cccc3ccccc23)n1)c1ccc(Cl)cc1`, for which the growth is 92.3% in the assay with OVCAR-8 ovarian; 87.4% in the assay on OVCAR-5 ovarian; 98.7% in the assay on OVCAR-4 ovarian; 86.4% with SK-OV-3 ovarian; 69% in the assay on IGROV1 ovarian; 99.5% in the assay on OVCAR-3 ovarian. The values for the growth with HS 578T breast and in the assay on NCI/ADR-RES ovarian were 99.7% and 93.7%, respectively.

Regarding `COc1cc2nc(SCC(=O)Nc3cc(OC)c(OC)c(OC)c3)n(Cc3ccccc3)c(=O)c2cc1OC`, the growth in the assay on OVCAR-8 ovarian was -4.94% (active); with OVCAR-5 ovarian it was 93.7%; in the assay on OVCAR-4 ovarian, 48.1%; in the assay on SK-OV-3 ovarian, 47.4%; with IGROV1 ovarian, 75.5%; with OVCAR-3 ovarian it was 69.7%. Moreover, in the assay with HS 578T breast, the growth was 24.9%.

`COc1ccc(C(=O)CC(CC(=O)c2ccc(OC)cc2)c2c(C)nn(-c3ccccc3)c2Cl)cc1`: the growth in the assay with OVCAR-5 ovarian is 91.8%; with OVCAR-4 ovarian, 101%; in the assay on IGROV1 ovarian, 104%; in the assay on OVCAR-3 ovarian it was 115%; with HS 578T breast, 94.4%; in the assay with NCI/ADR-RES ovarian, 95.5%.

Regarding `CCOC(=O)c1cocc1C(=O)O`, the growth with OVCAR-8 ovarian is 105%; with OVCAR-4 ovarian, 100%; with SK-OV-3 ovarian, 106%; in the assay with IGROV1 ovarian it was 113%; with OVCAR-3 ovarian it was 103%; with HS 578T breast, 100%. The growth with NCI/ADR-RES ovarian is 107%.

Consider `O=[N+]([O-])c1ccc(NCSc2ccc(Cl)cc2)cc1`, for which the growth in the assay with RPMI-8226 leukemia was 91.8%; in the assay with OVCAR-8 ovarian, 97%; with OVCAR-5 ovarian, 106%; in the assay with OVCAR-4 ovarian, 117%; in the assay with SK-OV-3 ovarian, 109%; in the assay with OVCAR-3 ovarian, 106%. For the same compound, in the assay with NCI/ADR-RES ovarian, the growth is 102%.

In the case of `Cc1cn(-c2cc(F)cc(NC(=O)c3ccc(C)c(Nc4nccc(-c5cccnc5)n4)c3)c2)cn1`, the growth in the assay with OVCAR-8 ovarian was 31.6%; in the assay with OVCAR-5 ovarian, 45.2%; with OVCAR-4 ovarian, -41.7% (active); with SK-OV-3 ovarian, 2.64% (active); in the assay with HS 578T breast, 38.5%; in the assay on NCI/ADR-RES ovarian, 59.9%.

As to `CN(C)c1nc(N)c2nccnc2n1`, the growth with RPMI-8226 leukemia is 110%; in the assay on OVCAR-8 ovarian, 110%; in the assay on OVCAR-5 ovarian, 100%; in the assay with OVCAR-4 ovarian it was 104%; with SK-OV-3 ovarian, 110%; in the assay with HS 578T breast, 105%. In the assay on NCI/ADR-RES ovarian, the growth is 99.2%.

For the compound `O=C(O)c1cn(C2CC2)c2cc(N3CCN(C(=O)c4cc(-c5ccc(Cl)cc5)nc5ccccc45)CC3)c(F)cc2c1=O`, the growth in the assay with OVCAR-8 ovarian is 89.9%; in the assay with OVCAR-5 ovarian it was 98.2%; in the assay with OVCAR-4 ovarian, 98.6%; in the assay with SK-OV-3 ovarian it was 77.9%; in the assay with IGROV1 ovarian, 51.4%; in the assay on OVCAR-3 ovarian it was 100%. Also, the values for the growth in the assay with HS 578T breast and with NCI/ADR-RES ovarian were 94% and 98.9%, respectively.

Consider `CCNc1nc(C(F)(F)F)nc2c1sc(=S)n2-c1ccccc1`, for which the growth in the assay on OVCAR-8 ovarian was 96.1%; with OVCAR-5 ovarian, 112%; with OVCAR-4 ovarian, 98.2%; in the assay on SK-OV-3 ovarian it was 102%; in the assay on IGROV1 ovarian it was 102%; in the assay with OVCAR-3 ovarian, 107%. In addition, the growth is 107% in the assay on HS 578T breast and 92.9% in the assay with NCI/ADR-RES ovarian.

On to `Cc1cc(Br)nnc1Br`, for which the growth was 122% with RPMI-8226 leukemia; 115% in the assay on OVCAR-8 ovarian; 105% with OVCAR-5 ovarian; 113% in the assay with OVCAR-4 ovarian; 101% with SK-OV-3 ovarian; 110% with HS 578T breast. The growth with NCI/ADR-RES ovarian is 120%.

For the compound `COc1ccc(C2CC(c3cccs3)=NN2c2ccc(S(N)(=O)=O)cc2)cc1` (configuration not stated), the growth is 61.2% in the assay on RPMI-8226 leukemia; 84.4% with OVCAR-8 ovarian; 95.4% in the assay on OVCAR-5 ovarian; 107% with OVCAR-4 ovarian; 88.5% in the assay with SK-OV-3 ovarian; 92.5% in the assay on OVCAR-3 ovarian. In addition, the growth in the assay with HS 578T breast was 97.4%; with NCI/ADR-RES ovarian, 77.4%.

Consider `O=C(c1ccccc1)N(C(=O)c1ccccc1)N1CCCC1`, for which the growth with RPMI-8226 leukemia is 103%; in the assay with OVCAR-5 ovarian it was 99.3%; with OVCAR-4 ovarian, 106%; in the assay on SK-OV-3 ovarian, 109%; in the assay with OVCAR-3 ovarian, 110%; in the assay with HS 578T breast, 105%. The growth with NCI/ADR-RES ovarian was 102%.

Consider `Nc1nc(N)c(N)c(Nc2ccc(CCO)cc2)n1`, for which the growth was 95.3% in the assay with RPMI-8226 leukemia; 105% with OVCAR-8 ovarian; 111% in the assay with OVCAR-5 ovarian; 112% with OVCAR-4 ovarian; 110% in the assay on SK-OV-3 ovarian; 107% in the assay with OVCAR-3 ovarian. Also, the growth was 100% in the assay with HS 578T breast and 103% in the assay on NCI/ADR-RES ovarian.
